From PubChem BioAssay (NCI)
Compounds without any hit were thinned out: in the full panel of roughly 83,000, 20% have a hit.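 Assay: single dose, 48 h. Readout: percent growth (0 = no net growth; negative = cell death). Active: <10.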 Active and inactive are the calls of the source.

How the values were obtained:
Assay in all cases: NCI-60 one-dose screen, 48 h (100 = growth as untreated, 0 = no growth, -100 = all killed)
Settings in all cases: 10 µM unless noted
[1] = tested on: DU-145 prostate
[2] = tested on: K-562 leukemia
[3] = tested on: MALME-3M melanoma
[4] = tested on: MDA-MB-231 breast
[5] = tested on: SF-268 CNS
[6] = tested on: SF-295 CNS
[7] = tested on: SF-539 CNS
[8] = tested on: UACC-257 melanoma
[9] = tested on: M14 melanoma
[10] = tested on: RXF 393 renal

Measured: growth

O=C(c1ccc(N2CCOCC2)cc1[N+](=O)[O-])N1CCOCC1
inactive: [1] 114% | [2] 159% | [3] 103% | [4] 134% | [5] 110% | [7] 107% | [8] 43.9% | [9] 107%
active: [6] -38.9%

O=C1CSC(c2ccccc2Cl)N1c1nnc(Cn2nnc3ccccc32)o1 (stereo unspecified)
inactive: [1] 91.8% | [2] 69.6% | [3] 127% | [4] 77.1% | [10] 90.1% | [5] 84.2% | [7] 89% | [8] 94.7% | [9] 89.8%

CC1Cc2ccccc2N1C(=O)c1ccc(C(=O)c2ccccc2)cc1 (stereo unspecified)
inactive: [1] 79.7% | [2] 85.6% | [3] 73% | [4] 91.3% | [5] 92.1% | [6] 84% | [7] 96.3% | [8] 30.1% | [9] 83.5%

COC(=O)[C@H](CCCCNC(=O)OCc1ccccc1)NC(=O)[C@@H](NC(=O)Nc1cc(C(F)(F)F)cc(C(F)(F)F)c1)C(C)C
active: [1] -82.2% [100 µM] | [2] -18.9% [100 µM] | [3] -61.4% [100 µM] | [4] -87.8% [100 µM] | [10] -90.8% [100 µM] | [5] -85% [100 µM] | [6] -65.5% [100 µM] | [8] -78.5% [100 µM] | [9] -75.6% [100 µM]

O=C1NC(=O)/C(=C\c2ccco2)S1
inactive: [1] 112% | [2] 111% | [3] 101% | [4] 89.5% | [10] 106% | [5] 99.4% | [7] 103% | [8] 108% | [9] 104%

O=C(NC1CCS(=O)(=O)C1)c1ccc(C(=O)c2ccccc2)cc1 (stereo unspecified)
inactive: [1] 128% | [2] 108% | [3] 108% | [4] 124% | [5] 118% | [6] 99.6% | [7] 103% | [8] 82.7% | [9] 98.6%

CCCCCc1c(C)[nH]c(/C=C2\N=C(c3ccc[nH]3)C=C2Oc2ccc(Cl)cc2)c1C
active: [1] 3.42% [100 µM] | [2] 0.896% [100 µM] | [3] -59.3% [100 µM] | [4] -38.7% [100 µM] | [10] -2.91% [100 µM] | [5] -72.6% [100 µM] | [6] -72.9% [100 µM] | [8] -25.4% [100 µM] | [9] -88.5% [100 µM]

FC(F)(F)c1ccc(-c2cnc(-c3nn[nH]n3)nc2NC2CCCCCC2)cc1
inactive: [1] 64% [50 µM] | [2] 20% [50 µM] | [3] 69.5% [50 µM] | [4] 64.1% [50 µM] | [10] 88.7% [50 µM] | [5] 47.8% [50 µM] | [7] 64% [50 µM] | [8] 81.6% [50 µM] | [9] 53.2% [50 µM]

CC(C)CNc1nc(N=[N+]=[N-])nc(NCC(C)C)n1
inactive: [1] 80.1% [100 µM] | [2] 33.5% [100 µM] | [3] 72.7% [100 µM] | [4] 48.5% [100 µM] | [10] 70.8% [100 µM] | [5] 63.3% [100 µM] | [6] 36.5% [100 µM] | [8] 62.7% [100 µM] | [9] 57.7% [100 µM]

COc1cc2c(cc1OC)C(CC1(O)CCCCC1)N(S(=O)(=O)c1ccc(C)cc1)CC2 (stereo unspecified)
active: [6] 3.6% [100 µM]
inactive: [1] 32.3% [100 µM] | [2] 10.8% [100 µM] | [3] 18.9% [100 µM] | [4] 40.8% [100 µM] | [10] 48.9% [100 µM] | [5] 26.3% [100 µM] | [8] 22.4% [100 µM] | [9] 13% [100 µM]

Nc1ccc(Oc2c(F)c(F)c(Oc3ccc(N)cc3)c(F)c2F)cc1
inactive: [1] 107% | [2] 93.3% | [3] 87.1% | [4] 109% | [5] 97.9% | [6] 103% | [7] 111% | [9] 99.1%
active: [8] 9.12%

COc1cccc(C=Nc2cc(C(C)C)c(O)cc2C)c1O
inactive: [1] 114% | [2] 107% | [3] 106% | [4] 88.9% | [10] 104% | [5] 92.1% | [7] 91.7% | [8] 111% | [9] 106%

Nc1nc2c(nnn2Cc2ccc(Cl)c(Cl)c2)c(=O)[nH]1
inactive: [1] 116% | [2] 83.3% | [3] 107% | [4] 94.5% | [10] 107% | [5] 96.6% | [7] 98.3% | [8] 98.9% | [9] 103%

CC(C)OP(=O)(OC(C)C)c1ncc(-c2ccc(C(F)(F)F)cc2)c(NC2CCCCCC2)n1
active: [1] -81.2% [33.3 µM] | [2] -22.1% [33.3 µM] | [3] -85% [33.3 µM] | [4] -8.63% [33.3 µM] | [10] -85.7% [33.3 µM] | [5] -90.6% [33.3 µM] | [6] -85.6% [33.3 µM] | [8] -41.1% [33.3 µM] | [9] -90.2% [33.3 µM]

CCc1ccc(-c2nc(SCC(=O)NC3CCCCC3)n[nH]2)cc1
active: [8] -1.69%
inactive: [1] 102% | [2] 33.3% | [3] 88.2% | [4] 63.3% | [5] 82.6% | [6] 15.8% | [7] 92.9% | [9] 77.7%

C[C@H]1C(=O)N2c3ccccc3[C@@]3(O)C[C@@H](n4cnc5ccccc5c4=O)C(=O)N1[C@@H]23
inactive: [1] 123% | [2] 99.2% | [3] 107% | [4] 110% | [5] 112% | [6] 130% | [7] 101% | [8] 66.8% | [9] 108%

CCCCCc1c(C)[nH]c(/C=C2\N=C(c3ccc[nH]3)C=C2OCc2ccccc2)c1C
active: [1] -100% [100 µM] | [2] -26.2% [100 µM] | [3] -86.9% [100 µM] | [4] -86.4% [100 µM] | [10] -48.8% [100 µM] | [5] -70.9% [100 µM] | [7] -69.8% [100 µM] | [8] -87.7% [100 µM] | [9] -81.4% [100 µM]

COC(=O)[C@H](Cc1cn(C)cn1)NC(=O)[C@H](Cc1ccccc1)NC(=O)Nc1cc(C(F)(F)F)cc(C(F)(F)F)c1
active: [1] -99.7% [100 µM] | [2] -60.2% [100 µM] | [3] -86.3% [100 µM] | [4] -90.8% [100 µM] | [10] -84.3% [100 µM] | [5] -94.8% [100 µM] | [7] -94% [100 µM] | [8] -96.6% [100 µM] | [9] -90.9% [100 µM]

COc1cc(NC(C)CCCN)c2nc(C)ccc2c1Oc1ccc(F)cc1 (stereo unspecified)
inactive: [1] 99.9% | [2] 35.9% | [3] 71.7% | [4] 61.5% | [10] 69.3% | [5] 80.7% | [7] 87.5% | [8] 65.7% | [9] 62.3%

O=C(O)CCNS(=O)(=O)c1ccc(-c2ccccc2)cc1
inactive: [1] 127% | [2] 114% | [3] 112% | [4] 123% | [5] 115% | [6] 131% | [7] 108% | [8] 87.5% | [9] 104%

CSc1nc(-c2ccc(O)cc2O)c2c(=O)[nH]c(Nc3ccc(S(=O)(=O)Nc4nc(C)cc(C)n4)cc3)nc2n1
inactive: [1] 95.1% | [2] 99.4% | [3] 79.8% | [4] 100% | [10] 115% | [5] 101% | [7] 108% | [8] 124%

NS(=O)(=O)c1ccc(-n2nc(-c3ccc(Br)cc3)ccc2=O)cc1
inactive: [1] 12.4% [100 µM] | [2] 40.1% [100 µM] | [3] 55.1% [100 µM] | [4] 34.2% [100 µM] | [10] 40.9% [100 µM] | [5] 66.8% [100 µM] | [7] 67% [100 µM] | [8] 106% [100 µM] | [9] 62.4% [100 µM]

CCCCCCCSc1ncnc2[nH]ncc12
inactive: [1] 89.5% | [2] 88.8% | [3] 120% | [4] 84.4% | [10] 61.2% | [5] 82.3% | [7] 87.5% | [8] 104% | [9] 109%
